# Results filed as inconclusive are left out. Entries that show only a call come without a potency. Active and inactive are the calls of the source. Unless noted, calls follow the shape of the full dose curve.
# Legend:
# [1] = target: Glutathione peroxidase 1 (Homo sapiens) (UniProt P07203); experiment: Primary qHTS Assay for Inhibitors of Recombinant Selenoprotein Glutathione Peroxidase 1 (GPX1) (AID 1845191; active = well fitted inhibition curve with a large enough effect; also: nearly all actives have a fitted effect of over 65% in size)
# Chain of Glutathione peroxidase 1 (Homo sapiens) (P07203 whole entry, looked up): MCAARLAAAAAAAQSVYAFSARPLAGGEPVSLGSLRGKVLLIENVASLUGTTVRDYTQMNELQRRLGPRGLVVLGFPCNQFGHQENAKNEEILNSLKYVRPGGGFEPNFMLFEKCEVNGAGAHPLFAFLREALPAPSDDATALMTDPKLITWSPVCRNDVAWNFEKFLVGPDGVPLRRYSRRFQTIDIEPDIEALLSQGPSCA
# How it was run: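 GPX1 10 nM, GR 100 nM, GSH 1 mM, NADPH 0.5 mM, CHP 0.5 mM (final). 30-min cpd preincubation, RT. Ex340/Em450 read t=0, t=15 min.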
# [2] = target: Phospholipid hydroperoxide glutathione peroxidase GPX4 (Homo sapiens) (UniProt P36969); experiment: Primary qHTS Assay for Inhibitors of Recombinant Selenoprotein Glutathione Peroxidase 4 (GPX4) (AID 1845192; active = well fitted inhibition curve with a large enough effect; also: nearly all actives have a fitted effect of over 65% in size; also: potency is read from the fitted curve at half-maximal effect)
# Chain of Phospholipid hydroperoxide glutathione peroxidase GPX4 (Homo sapiens) (P36969 whole entry, looked up): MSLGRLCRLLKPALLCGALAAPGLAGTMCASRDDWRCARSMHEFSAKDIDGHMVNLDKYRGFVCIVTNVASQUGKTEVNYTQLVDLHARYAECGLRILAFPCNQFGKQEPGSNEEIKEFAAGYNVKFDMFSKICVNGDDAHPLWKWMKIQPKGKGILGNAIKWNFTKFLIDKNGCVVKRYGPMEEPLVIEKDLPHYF
# How it was run: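 qHTS, GR-coupled: GPX4 200 nM + cpd 30 min RT → GSH 1 mM, NADPH 0.5 mM, GR 100 nM → CHP 0.5 mM start; fluor 340/450 at t0 and t15 min; no-enzyme wells as control.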
# [3] = qHTS drug screen for cell cycle checkpoint inhibitors in PARPi-resistant BRCA-mutant ovarian cancer cell lines. (AID 1963452); settings: PEO1/OlaR viability, CellTiter-Glo luminescence, 96 h, stronger effect = lower value
# How it was run: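 PEO1, PEO4 and PEO1/OlaR ovarian cancer cells, 600 per well, exposed 96 h at 37C to a dilution series. Viability read by CellTiter-Glo luminescence, normalized to DMSO and empty wells; activity summarized as Z-AUC.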
# [4] = Cytotoxicity counterscreen for inhibitors of SARS-CoV-2 cell entry (AID 1645845); settings: outcome: dose series up to 57.1 µM unless noted; also: nearly all actives have a fitted effect of over 50% in size
# How it was run: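 After a 15 min room-temperature ATPLite 1step step, luminescence reflected ATP remaining in HEK293-ACE2 cells exposed to compound for 1 h plus 48 h at 37 C, with percent activity set by cell and no-cell controls.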
# [5] = Primary qHTS for Huh7 cytotoxicity: counterscreen for inhibitors of MERS-S pseudotyped particle cell entry (AID 1479147); settings: outcome: dose series up to 57.1 µM unless noted
# [6] = Primary qHTS for inhibitors of MERS-S pseudo-typed particle cell entry (AID 1479149); settings: outcome: dose series up to 57.1 µM unless noted; also: nearly all actives have a fitted effect of over 60% in size
# [7] = Primary qHTS for Vero E6 cytotoxicity: counterscreen for inhibitors of SARS-S pseudo-typed particle cell entry (AID 1479150); settings: outcome: dose series up to 57.1 µM unless noted
# [8] = Primary qHTS for inhibitors of SARS-S pseudo-typed particle cell entry (AID 1479145); settings: outcome: dose series up to 57.1 µM unless noted; also: nearly all actives have a fitted effect of over 45% in size; also: potency is read from the fitted curve at half-maximal effect
# [9] = measured here: PEO1 parental Z-AUC
smiles,measurement,setting,value
COC12C(COC(N)=O)C3=C(C(=O)C(C)=C(N)C3=O)N1CC1C2N1C (stereo unspecified),Potency,[1],inactive
same,Potency,[2],inactive
same,Z-AUC,[3],-0.24 (inactive)
same,Z-AUC,[3]; [9],0.0826
same,Z-AUC,[3]; measured here: PEO4 Z-AUC,-0.134
C[C@]12COC(=O)C[C@@H]1CC[C@@H]1[C@@H]2CC[C@@]2(C)[C@H]1CC[C@]2(C)O,Potency,[4],inactive
same,Potency,[1],inactive
same,Potency,[2],inactive
same,Z-AUC,[3],0.596 (inactive)
same,Z-AUC,[3]; [9],0.611
same,Z-AUC,[3]; measured here: PEO4 Z-AUC,0.327
COc1cc(C)[nH]c(=O)c1CNC(=O)c1c(C)n([C@H](C)C2CCN(CC(F)(F)F)CC2)c2ccccc12,Potency,[4],inactive
same,Potency,[1],inactive
same,Potency,[2],inactive
Cn1c(/C=C/CO)c(CO)c2c1C(=O)C=C(N1CC1)C2=O,Potency,[1],inactive
same,Potency,[2],inactive
CC(=O)O[C@@]12CO[C@@H]1C[C@H](O)[C@@]1(C)C(=O)[C@H](O)C3=C(C)[C@@H](O)C[C@@](O)([C@@H](OC(=O)c4ccccc4)[C@H]21)C3(C)C,Potency,[4],inactive
same,Potency,[1],inactive
same,Potency,[2],inactive
COC[C@H]1OC(=O)c2coc3c2[C@@]1(C)C1=C(C3=O)[C@@H]2CC[C@H](O)[C@@]2(C)C[C@H]1OC(C)=O,Potency,[4],inactive
same,Potency,[1],inactive
same,Potency,[2],inactive
same,Z-AUC,[3],0.029 (inactive)
same,Z-AUC,[3]; [9],-0.102
same,Z-AUC,[3]; measured here: PEO4 Z-AUC,0.779
CC(C)(NC(=O)O[C@@H]1CN2CCC1CC2)c1csc(-c2ccc(F)cc2)n1,Potency,[4],inactive
same,Potency,[1],inactive
same,Potency,[2],inactive
same,Z-AUC,[3],1.16 (inactive)
same,Z-AUC,[3]; [9],0.982
same,Z-AUC,[3]; measured here: PEO4 Z-AUC,1.29
O=C(O)CNC(=O)C1C(=O)N(C2CCCCC2)C(=O)N(C2CCCCC2)C1=O,Potency,[4],inactive
same,Potency,[1],inactive
same,Potency,[2],inactive
same,Z-AUC,[3],0.43 (inactive)
same,Z-AUC,[3]; [9],0.47
same,Z-AUC,[3]; measured here: PEO4 Z-AUC,0.437
CO/C1=C/C(C)=C\[C@@H](C)[C@@H](O)[C@@H](C)C/C(C)=C\C=C/[C@H](OC)[C@@H]([C@@H](C)[C@@H](O)[C@H](C)[C@@]2(O)C[C@@H](O)[C@H](C)[C@@H](C(C)C)O2)OC1=O,Potency,[1],inactive
same,Potency,[2],inactive
same,Z-AUC,[3],-2.07 (inactive)
same,Z-AUC,[3]; [9],-2.1
same,Z-AUC,[3]; measured here: PEO4 Z-AUC,-2.32
Cc1[nH]ncc1-c1cc2nc([C@@H]3CC4CCN3CC4)[nH]c(=O)c2s1,Potency,[1],inactive
same,Potency,[2],inactive
C[C@@]12OC(=O)[C@]1([C@@H](O)[C@@H]1C=CCCC1)NC(=O)[C@@H]2CCCl,Potency,[1],inactive
same,Potency,[2],inactive
same,Z-AUC,[3],-0.972 (inactive)
same,Z-AUC,[3]; [9],-1.61
same,Z-AUC,[3]; measured here: PEO4 Z-AUC,-1.64
C=C[C@H]1CN2CCC1C[C@@H]2[C@@H](O)c1ccnc2ccccc12 (stereo partly specified),Potency,[4],inactive
CCCCCCC(C)(C)c1cc(O)c2c(c1)OC(C)(C)C1CC=C(CO)C[C@H]21 (stereo partly specified),Potency,[4],inactive
same,Potency,[1],inactive
same,Potency,[2],inactive
CC(C)(O)/C=C\C(=O)[C@](C)(O)[C@H]1[C@H](O)C[C@]2(C)[C@@H]3CC=C4[C@@H](C=C(O)C(=O)C4(C)C)[C@]3(C)C(=O)C[C@@]12C,Potency,[1],inactive
same,Potency,[2],inactive
same,Z-AUC,[3],-2.52 (inactive)
same,Z-AUC,[3]; [9],-1.67
same,Z-AUC,[3]; measured here: PEO4 Z-AUC,-2.46
C=C(C)[C@@H]1CCC(C)=C[C@H]1c1c(O)cc(CCCCC)cc1O,Potency,[5],inactive
same,Potency,[6],inactive
same,Potency,[7],inactive
same,Potency,[4],inactive
same,Potency,[1],inactive
same,Potency,[2],17.8 µM (active)
same,Z-AUC,[3],-0.487 (inactive)
same,Z-AUC,[3]; [9],0.125
same,Z-AUC,[3]; measured here: PEO4 Z-AUC,0.904
CC(=O)OC[C@H]1O[C@@H]([S-])[C@H](OC(C)=O)[C@@H](OC(C)=O)[C@@H]1OC(C)=O.CC[PH+](CC)CC.[Au],Potency,[2],inactive
same,Z-AUC,[3],-0.477 (inactive)
same,Z-AUC,[3]; [9],-0.483
same,Z-AUC,[3]; measured here: PEO4 Z-AUC,-0.599
O=C(CBr)N1CC([N+](=O)[O-])([N+](=O)[O-])C1,Potency,[4],inactive
same,Potency,[1],inactive
same,Potency,[2],inactive
CO[C@H]1CCC(O[C@H]2C[C@H]([C@]3(C)CC[C@]4(C[C@H](O)[C@@H](C)[C@@H]([C@@H](C)/C=C(\C)C(=O)[C@H](C)C[C@H](C)C(=O)O)O4)O3)O[C@]3(O[C@@H]([C@H]4O[C@@](O)(CO)[C@H](C)C[C@@H]4C)C[C@@H]3C)[C@@H]2C)O[C@@H]1C (stereo partly specified),Potency,[4],inactive
same,Potency,[1],inactive
same,Potency,[2],inactive
same,Z-AUC,[3],-1.49 (inactive)
same,Z-AUC,[3]; [9],-1.68
same,Z-AUC,[3]; measured here: PEO4 Z-AUC,-1.99
C[C@@H]1CC[C@@]2(OC1)O[C@H]1C[C@H]3[C@@H]4CC=C5C[C@@H](O[C@@H]6O[C@H](CO)[C@@H](O[C@@H]7O[C@@H](C)[C@H](O)[C@@H](O)[C@H]7O)[C@H](O)[C@H]6O[C@@H]6O[C@@H](C)[C@H](O)[C@@H](O)[C@H]6O)CC[C@]5(C)[C@H]4CC[C@]3(C)[C@H]1[C@@H]2C,Potency,[4],inactive
same,Potency,[1],inactive
same,Potency,[2],inactive
same,Z-AUC,[3],0.183 (inactive)
same,Z-AUC,[3]; [9],-0.31
same,Z-AUC,[3]; measured here: PEO4 Z-AUC,-0.496
CN1C(=O)[C@@H](NC(=O)[C@H](CCC(F)(F)F)[C@H](CCC(F)(F)F)C(N)=O)N=C(c2ccccc2)c2ccccc21,Potency,[4],inactive
same,Potency,[1],inactive
same,Potency,[2],inactive
CC(N[C@H]1C[C@@H]1c1ccccc1)c1ccc2c(c1)OCCO2 (stereo partly specified),Potency,[4],inactive
same,Potency,[1],inactive
CC(C)[C@]12O[C@H]1[C@@H]1O[C@@]13[C@@]1(C)CCC4=C(COC4=O)[C@@H]1C[C@@H]1O[C@@]13C2=O,Potency,[4],inactive
same,Potency,[1],inactive
same,Potency,[2],inactive
same,Z-AUC,[3],-1.63 (inactive)
same,Z-AUC,[3]; [9],-0.566
same,Z-AUC,[3]; measured here: PEO4 Z-AUC,-1.17
CC1(C)CC[C@]2(NC(=O)C(C)(F)F)CC[C@]3(C)[C@H](C(=O)C=C4[C@@]5(C)C=C(C#N)C(=O)C(C)(C)[C@@H]5CC[C@]43C)[C@@H]2C1,Potency,[1],inactive
same,Potency,[2],inactive
COc1cc2cc(c1Cl)N(C)C(=O)C[C@H](OC(=O)C(C)C)[C@]1(C)O[C@@H]1[C@H](C)[C@@H]1C[C@@](O)(NC(=O)O1)[C@H](OC)/C=C/C=C(\C)C2,Potency,[1],inactive
same,Potency,[2],inactive
Cc1c(N)nc([C@H](CC(N)=O)NC[C@@H](N)C(N)=O)nc1C(=O)N[C@H](C(=O)N[C@@H](C)[C@H](O)[C@@H](C)C(=O)N[C@@H](C(=O)NCCc1nc(-c2nc(C(=O)NCCC[S+](C)C)cs2)cs1)[C@@H](C)O)C(O[C@H]1O[C@H](CO)[C@H](O)[C@@H](O)[C@H]1O[C@H]1O[C@H](CO)[C@@H](O)[C@H](OC(N)=O)[C@@H]1O)c1cnc[nH]1 (stereo partly specified),Potency,[8],14.1 µM (active)
same,Potency,[5],inactive
same,Potency,[7],inactive
same,Potency,[4],inactive
same,Potency,[1],inactive
same,Potency,[2],inactive
same,Z-AUC,[3],-0.673 (inactive)
same,Z-AUC,[3]; [9],-1.76
same,Z-AUC,[3]; measured here: PEO4 Z-AUC,0.233
Cc1cc(O)ccc1C(C)(C)C,Potency,[8],inactive
same,Potency,[5],inactive
same,Potency,[6],inactive
same,Potency,[7],inactive
same,Potency,[4],inactive
CCc1ccc(Nc2c(F)c(F)cc(F)c2F)c(CC(=O)O)c1,Potency,[8],inactive
same,Potency,[5],inactive
same,Potency,[6],inactive
same,Potency,[7],inactive
O=C(N[C@H]1CCS[C@H]2CCC[C@@H](C(=O)O)N2C1=O)[C@@H](S)Cc1ccccc1,Potency,[8],inactive
same,Potency,[5],inactive
same,Potency,[6],inactive
same,Potency,[7],inactive
C=C1CCN([C@H](C)[C@](O)(Cn2cncn2)c2ccc(F)cc2F)CC1,Potency,[8],inactive
same,Potency,[5],inactive
same,Potency,[6],inactive
same,Potency,[7],inactive
CNC(C)[C@@H](O)c1ccc(O)cc1 (stereo partly specified),Potency,[8],inactive
same,Potency,[5],inactive
same,Potency,[6],inactive
same,Potency,[7],inactive
same,Potency,[4],inactive
same,Potency,[1],inactive
same,Potency,[2],inactive
CC1(C)[C@H](C=C(Cl)Cl)[C@@H]1C(=O)OCc1c(F)c(F)cc(F)c1F,Potency,[8],inactive
same,Potency,[5],inactive
same,Potency,[6],inactive
same,Potency,[7],inactive
same,Potency,[4],inactive
same,Potency,[1],inactive
same,Potency,[2],inactive
CCOC(=O)COc1ccc2c(C)c(CCN(CC)CC)c(=O)oc2c1,Potency,[8],inactive
same,Potency,[5],inactive
same,Potency,[6],inactive
same,Potency,[7],inactive
same,Potency,[4],inactive
